Laboratory results published in paper PMC10163288.
Only a sample is shown. The hit rate among all sequences tested is not known here. A number with no mark means an inactive call.

B1: il10ra_site1_normal_mot_HHH_b2_07144_000000289_0001_1_18_H_._HHH_b1_03935_0001_0000100008_0000001_1 (protein)
chain: SSSSSEEAEELYELSREVAHLHREGDEEEAKRLLEEAIELAEELGNFNILFALELLLRQLSSSSS
B2: il10ra_site1_sap_20_mot_HHH_b2_00093_af2_000000025_0001_40_54_H_._HHH_b2_05679_0001_0000100006_0000001_0_0001_af2pred_0001 (protein)
chain: SSSSSIHERDVELALLAARLLAERGDPEAVREALELARRQAESTNNEELEELVEEVERELSSSSS
B3: il10ra_site1_normal_mot_8756ee2cf497b5429c717dfc0c0bcfd6_0001_000000186_0001_1_13_H_._HHH_b1_06578_af2_0001_0000300032_0000001_1_af2pred_0001 (protein)
chain: SSSSSIAEEVFRLLREAAELYHEGDKEKAEEILKEAEELAEEANDEIAKVIIEFLKRAIENSSSS
B4: il10ra_site1_normal_mot_HHH_b1_00566_000000151_0001_22_39_H_._HHH_b1_00313_af2_0001_0000700014_0000001_0 (protein)
chain: SSSSDEREEIAILVAEAIILAERRGDKEVAEELWQLLVEAYYHGDPELFREVEELAEKFLSSSSS
B5: il10ra_site1_sap_26_mot_HHH_b2_06857_af2_000000179_0001_42_54_H_._HHH_b1_00069_af2_0001_0000100009_0000001_0_0001_af2pred_0001 (protein)
chain: SSSSSEEREEIYRLIREALELLANGNPEEAEEVLEEAERLAKEANSPLFEFALEAARRKVKSSSS
B6: il10ra_site1_normal_mot_HHH_b2_08186_000000021_0001_43_56_H_._HHH_b1_02914_0001_0000400023_0000001_0 (protein)
chain: SSSSDREERIQELLEEAEELAKEGNPEEAARLLQEAIRLAFELGDEELLKEIWEVLRKVASSSSS
B7: il10ra_site1_normal_mot_HHH_b2_08186_000000021_0001_43_56_H_._HHH_b2_05014_af2_0002_0000100001_0000002_0 (protein)
chain: SSSSDEEELRELIEEAEELLERGNPEEALEVVLRALQLAFELSNAETLQRIWELLKRIATSSSSS
B8: il10ra_site1_sap_21_mot_HHH_b2_02463_af2_000000222_0001_1_19_H_._HHH_b1_01285_0001_0000200013_0000001_0_0001 (protein)
chain: SSSSDEANQEALELVVEAVRLALRGNPEEAKEVLEEARELAREGNNERLVKMIEDMLRALDSSSS
B9: il10ra_site1_sap_26_mot_HHH_b1_01707_000000240_0001_1_17_H_._HHH_b2_07405_0001_0000500060_0000001_0_0001 (protein)
chain: SSSSDQEFARLMMEALHLAFQLRDPETLRELWELYRRYAEEGDPRYEEALEELLEELRERSSSSS
B10: il10ra_site1_normal_mot_HHH_b2_03328_af2_000000127_0001_1_19_H_._f3d5fbb9806109dc41c8faca98c9de00_0001_1_0001_0000300008_0000002_0_af2pred_dldesign_0_af2pred (protein)
chain: LELSRLLSDAVITAKNPELAQRLAEVAREIAEDPSKLEELLAELLEEAKAAGDEEVVALLEKALE
B11: il10ra_site1_normal_mot_HHH_b2_06767_000000020_0001_41_56_H_._HHH_b2_06012_0001_0000200016_0000002_0_af2pred_0001 (protein)
chain: SSSSSVHEAAQLLLRVARALKEGDEELLEELRKELEELLKKLDDERARLAVRAALAAIKNFSSSS
B12: il10ra_site1_sap_27_mot_HHH_b1_06128_000000102_0001_1_20_H_._HHH_b1_02043_af2_0001_0000100004_0000002_0_0001 (protein)
chain: SSSSDVEEEVRELLEEAQRYYEEGNPQEVFRLIEEAIKVASEHGDEEAQKLVHEFLHEMFGSSSS
B13: il10ra_site1_normal_mot_HHH_b2_00984_000000042_0001_1_20_H_._HHH_b1_04863_af2_0001_0000500015_0000001_0 (protein)
chain: SSSSSDEEEELEELLEQLKKALEENDRELVAQLARRLVQLAFRLSDPEALQEAWELIRLLSSSSS
B14: il10ra_site1_normal_mot_HHH_b1_01821_000000158_0001_23_39_H_._HHH_b1_04578_0001_0000500034_0000001_1 (protein)
chain: SSSSSEFQRLAQRAVQLAFRLSDQEVLRRIWELFKRYIEEGDPRLEEELEELLEELEERGSSSSS
B15: il10ra_site1_normal_mot_HHH_b2_00277_af2_000000172_0001_1_17_H_._HHH_b1_06276_0001_0000100006_0000001_0_af2pred_0001 (protein)
chain: SSSSSSTEEEVEELLEEAKRIEDPEERSYVLTEAWALAYRLNDPELEREIEEVAKRLTSSSSSSS
B16: il10ra_site1_sap_17_mot_HHH_b2_04681_000000155_0001_43_57_H_._HHH_b2_07038_af2_0001_0000400013_0000001_0_0001_af2pred_dldesign_0_af2pred (protein)
chain: SSSSSSSDPERILALIRRALEEEDPEKARELLEEALRLAKEAGNEVAIRAAEYLLRQVSSSSSSS
B17: il10ra_site1_normal_mot_HHH_b2_03328_af2_000000127_0001_1_19_H_._HHH_b1_08499_0001_0000200023_0000001_0 (protein)
chain: SSSSDVAEEAYELSRRAAELLYQGNPEEARELLEEAEELLKERGDHVILFAVRLLLRILNSSSSS
B18: il10ra_site1_normal_mot_HHH_b2_00475_000000107_0001_44_57_H_._HHH_b2_03520_0001_0000400025_0000001_0 (protein)
chain: SSSSDEEEVSHLLFRALQLLEEGDKEEAEELVEEAKRIAEESNDPELERYVEIAEHFVKAHSSSS
B19: il10ra_site1_sap_33_mot_HHH_b2_07521_000000141_0001_20_37_H_._HHH_b2_01915_0001_0000700039_0000001_1_0001 (protein)
chain: SSSSSEEVEELLEQARELAEEGDFEEAAKLLLEALQIAAELQDPELLRLVWEVLHEVARLNSSSS

Target: il10ra, Q13651
Sequence (Q13651 whole entry): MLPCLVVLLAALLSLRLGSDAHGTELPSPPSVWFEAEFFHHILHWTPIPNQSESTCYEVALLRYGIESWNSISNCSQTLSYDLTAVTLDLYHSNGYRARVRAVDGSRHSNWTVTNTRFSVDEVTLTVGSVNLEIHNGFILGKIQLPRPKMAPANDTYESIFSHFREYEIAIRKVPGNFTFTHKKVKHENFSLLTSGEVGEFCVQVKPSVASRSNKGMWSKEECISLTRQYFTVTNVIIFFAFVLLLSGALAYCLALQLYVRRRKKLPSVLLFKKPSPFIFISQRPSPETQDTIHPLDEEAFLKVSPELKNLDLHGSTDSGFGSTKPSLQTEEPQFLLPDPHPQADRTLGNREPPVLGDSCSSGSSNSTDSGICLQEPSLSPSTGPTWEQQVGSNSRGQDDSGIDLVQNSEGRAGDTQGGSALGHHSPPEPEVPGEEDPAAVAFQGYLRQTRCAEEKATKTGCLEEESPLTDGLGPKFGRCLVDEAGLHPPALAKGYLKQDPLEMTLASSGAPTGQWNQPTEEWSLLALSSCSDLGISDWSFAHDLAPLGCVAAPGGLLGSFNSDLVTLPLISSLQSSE
Test: yeast display titration

Binder | apparent Kd
B1 | no binding seen
B2 | no binding seen
B3 | no binding seen
B4 | 233 to 399 nM (active)
B5 | no binding seen
B6 | no binding seen
B7 | no binding seen
B8 | no binding seen
B9 | no binding seen
B10 | no binding seen
B11 | no binding seen
B12 | no binding seen
B13 | no binding seen
B14 | no binding seen
B15 | no binding seen
B16 | no binding seen
B17 | no binding seen
B18 | no binding seen
B19 | > 2780 nM
